Screens deposited in PubChem by several laboratories.
Compounds with a hit are over-represented: about 4.5% of the library has one in this group of screens.
Efflux pump mplx: blocks antifungal efflux pumps in multiplex yeast assay | inhibition, % at 10 µM | S. cerevisiae Candida pump triplex, Nile Red efflux | AID 485275 | hit rate 0.44% among 330,000;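 active = plate passing quality check with inhibition over a set limit, or well fluorescence over plate mean plus 4 SD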;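 note: Nile Red retained in pooled yeast measured as flow cytometry median fluorescence; 0% = buffer negative control and 100% = Enniatin B positive control; higher means more Nile Red kept so more efflux inhibition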
HDAC3 inh: inhibitors of human histone deacetylase 3 | O15379 | recombinant HDAC3, fluorogenic peptide/trypsin coupled, fluorescence | inhibition, % at 8.3 µM | hit rate 0.15% among 320,000 | AID 2718; in the data active = inhibition above about 26%, passing the limit was not always enough
GRK2 aptamer HTS: human GRK2 inhibition via aptamer displacement; bead flow cytometry, FAM-aptamer displacement from GRK2; P25098; inhibition of aptamer binding, % at 10 µM; hit rate 0.59% among 330,000; AID 488847;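 active = inhibition of aptamer binding above 40%, roughly 3 SD of noise, on plates passing a quality check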;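 note: median bead fluorescence of bound FAM aptamer so fluorescent compounds give negative values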
ALR H2O2 inh: blocks human ALR sulfhydryl oxidase activity | hit rate 3.8% among 290,000 | purified ALR, DTT oxidation, H2O2 HRP-luminol luminescence | P55789 | inhibition, % (concentration not given with the values);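 active = mean replicate inhibition above about 79%, with every replicate also reaching it, limit read from the data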
Target sequence (P55789 whole entry, looked up): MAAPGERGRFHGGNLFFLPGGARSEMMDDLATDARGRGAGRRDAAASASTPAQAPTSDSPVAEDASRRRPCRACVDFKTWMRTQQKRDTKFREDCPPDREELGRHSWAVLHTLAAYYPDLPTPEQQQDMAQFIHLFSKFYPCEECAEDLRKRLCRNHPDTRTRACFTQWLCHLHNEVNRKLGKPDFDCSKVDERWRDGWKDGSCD
Rce1 inh: yeast Ras-converting enzyme inhibition. Q03530. hit rate 0.27% among 290,000. calls only. yeast membranes, quenched prenylated peptide cleavage fluorescence;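 active = fall in fluorescence gain of 50% or more versus controls, with final raw signal at or below 3038400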;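 note: plate controls were neutral control wells for no effect and wells lacking membranes for full effect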
Target sequence (Q03530 whole entry, looked up): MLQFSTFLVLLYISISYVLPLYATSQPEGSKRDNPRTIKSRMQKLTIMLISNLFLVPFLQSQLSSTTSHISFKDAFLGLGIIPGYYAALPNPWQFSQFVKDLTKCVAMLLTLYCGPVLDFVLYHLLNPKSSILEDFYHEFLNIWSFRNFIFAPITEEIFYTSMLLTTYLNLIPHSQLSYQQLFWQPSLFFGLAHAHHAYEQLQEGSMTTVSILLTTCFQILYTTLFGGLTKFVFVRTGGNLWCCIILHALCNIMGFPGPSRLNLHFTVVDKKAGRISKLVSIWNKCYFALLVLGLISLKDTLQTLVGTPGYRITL
Rtt109 HAT inh: blocks Candida albicans Rtt109/Vps75 acetyltransferase activity | inhibition, % at 34.9 µM | purified Rtt109/Vps75, ThioGlo CoA-SH fluorescence, 4 h | hit rate 0.16% among 330,000;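 active = inhibition of at least 50% in every replicate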
* = called active by the depositor; i = inactive; u = inconclusive; x = no result shown; + = active, no number.

SMILES	Efflux pump mplx	HDAC3 inh	GRK2 aptamer HTS	ALR H2O2 inh	Rce1 inh	Rtt109 HAT inh
CCNC(=S)NNC(=O)CCn1cc(C)cn1	0	-7	2	21	+	-9
CCN(Cc1ccccc1)c1ccc(/C=N/N=C(N)N)cc1	0	0	0	99*	+	u
Oc1ccc(N=Nc2ccc3c(c2)OCO3)c2ccccc12	-1	-3	78*	-24	i	x
O=C1NN(c2ccc(Cl)c(Cl)c2)C(=O)/C1=C/c1ccc(-c2ccccc2C(=O)O)o1	0	9	8	99*	i	1
Cc1ccc(S(=O)(=O)NCC(=O)OCc2csc(CC(=O)Nc3ccccc3C)n2)cc1C	x	x	x	x	x	-3
Nc1nc(Nc2ccccc2)n[nH]1	0	x	1	98*	i	-2
CCC(=O)Nc1nc(C)c(-c2csc(Nc3cccc(C(=O)O)c3)n2)s1	0	-2	0	88*	i	17
CCOC(=O)c1c(N2C(=O)Nc3ccccc3N2O)sc2c1CCCC2	0	7	1	93*	i	16
COc1ccccc1NC(=O)CSC1=NCCN1	0	0	2	98*	x	u
CCOC(=O)N/N=C/c1ccc(N(CC)CC)cc1O	0	-4	2	99*	i	-11
Cc1ccc(CSCC(=O)Nc2ccc(N3CCOCC3)cc2N2CCOCC2)cc1	0	-6	0	98*	i	20
S=C(NCC1CCCO1)Nc1cccc(Cl)c1 (centres undefined)	0	3	3	-6	i	1
CCOC(=O)C(C)Oc1ccc(NC(=O)C(Cl)Cl)cc1 (centres undefined)	0	9	0	-3	i	-3
C/C(=N\NC(=O)Cc1ccc(Cl)cc1)c1ccc(F)cc1	0	5	0	-16	i	-1
Cc1ccc(C2NC(=O)c3c(sc(C)c3C)N2)c(O)c1 (centres undefined)	0	11	2	92*	i	x
FC(F)(F)c1ccc(-c2nc(=S)[nH][nH]2)cc1	0	5	0	99*	i	4
O=C(c1ccc2c(c1)OCO2)N1CCN(c2ccccc2)CC1	0	0	8	98*	i	0
CCCCn1c(N)c(N(CC(C)C)C(=O)C2CCN(S(=O)(=O)c3ccc(C)cc3C)CC2)c(=O)[nH]c1=O	0	x	3	x	i	-8
COc1cc(C[C@@H](CO)[C@H](CO)Cc2ccc(O)c(OC)c2)ccc1O	0	-8	0	97*	i	x
Cc1cc(=O)oc2cc(NC(=O)Cc3ccccc3[N+](=O)[O-])ccc12	0	-23	0	0	x	-3
Cc1nnsc1-c1nnc(SCC(=O)c2ccccc2)n1C1CC1	0	-2	0	84*	i	-18
Cc1nc(NC(=O)COC(=O)/C=C/c2ccco2)c(Cl)cc1Cl	0	5	21	4	x	5
COc1ccc(/C=N/Nc2nc(=O)[nH]nc2C)cc1OC	0	u	0	-18	i	0
CCOC(=O)N1CCC(NC(=O)CS(=O)(=O)Cc2nc(-c3cccc(OC)c3)oc2C)CC1	0	-7	5	99*	i	-3
O=C(NCCCO)C(=O)Nc1cc2c3c(c1)CCN3C(=O)CC2	1	11	6	8	i	1
SMILES	Efflux pump mplx	HDAC3 inh	GRK2 aptamer HTS	ALR H2O2 inh	Rce1 inh	Rtt109 HAT inh
CC(C)(C)c1cc(-c2nc(N)nc(N)n2)c(O)c(C(C)(C)C)c1	0	29*	0	x	x	u
CCOc1ccc(N2C(=O)CC(Sc3ccccc3C(=O)O)C2=O)c([N+](=O)[O-])c1 (centres undefined)	0	5	1	11	i	65*
COc1ccc(/C=N/NC(=O)c2cccc(Br)c2)cc1CSc1ccccn1	1	3	0	-3	i	0
CCOC(=O)SC1=N/C(=C\c2ccc(N(C)C)cc2)C(=O)S1	0	0	1	84*	i	-2
CC1CC(C)CN(C(=O)COC(=O)c2ccc(S(=O)(=O)N(C)c3ccccc3)cc2)C1 (centres undefined)	0	0	0	-7	x	17
Cc1occc1C(=O)N1CCCC(N2CCN(c3ccccc3F)CC2)C1 (centres undefined)	0	-6	4	0	i	0
CCn1c(CNc2ccc(F)cc2)nnc1SCCN1CCCCC1	0	2	0	98*	i	4
CC(C)(C)OC(=O)NCC(=O)Oc1cc2oc(=O)cc(-c3ccccc3)c2cc1Cl	0	-16	0	9	i	-22
COc1cc(/C=N/NC(=O)c2cccnc2)cc(Br)c1O	0	2	0	81*	i	13
COc1ccc(NC(=O)CSc2nc3ccsc3c(=O)n2Cc2ccccn2)c(OC)c1	0	-3	1	96*	x	3
COc1ccc([C@@H]2[C@@H](C(=O)C(C)(C)C)N3N=Cc4ccccc4[C@@H]3C23C(=O)OC(C)(C)OC3=O)cc1OC	0	1	7	8	i	-3
Cc1ccc([N+](=O)[O-])cc1N=Nc1c(C)[nH]n(C(N)=S)c1=O	0	21	0	98*	i	13
Cn1c(=O)c2c(nc(N/N=C/c3ccncc3)n2Cc2ccccc2)n(C)c1=O	0	2	5	97*	i	x
CCOC(=O)c1ccc(NC(=S)NCCc2ccc(F)cc2)cc1	0	0	0	1	i	3
CN1/C(=C/C=C(C#N)C#N)C(C)(C)c2ccccc21	0	2	0	-53	i	2
Cc1ccc(C(=O)CSC2=C(C#N)C(c3ccco3)CC(=O)N2)c(C)c1 (centres undefined)	0	5	32	92*	i	-24
CCNC(=O)CC1SC(=Nc2ccc(C)c([N+](=O)[O-])c2)N(C)C1=O (centres undefined)	0	4	8	-10	i	x
C/C(=N\Nc1ccc(C(=O)O)cc1)c1ccc(Br)cc1	0	9	14	98*	i	8
CC(C)(C)C(=O)Nc1cc(S(=O)(=O)N2CCCCC2)ccc1N1CCCCC1	0	7	1	-11	i	2
NC(=O)c1ccc(-n2nnnc2SCC(=O)c2ccc(O)c(O)c2)cc1	0	-2	2	96*	i	-2
Cc1cccn2c(=O)c(C=O)c(Cl)nc12	0	-8	4	98*	i	4
COc1ccccc1N1CCN(C2CCCN(C(=O)CCc3cnccn3)C2)CC1 (centres undefined)	1	2	1	54	i	0
O=C(O)c1cccc(-n2cccc2C=C2C(=O)c3ccccc3C2=O)c1	0	3	10	-2	i	20
COC(=O)c1ccc(NC(=O)c2ccc(C)cc2)o1	0	4	1	98*	i	-1
O=S1(=O)C=C(Sc2nnc(-c3ccccc3)o2)c2ccccc21	0	-3	0	78*	i	0
